Measured values as given in PubChem BioAssay (NCI).
The panel holds about 79,000 compounds, 15% with a hit somewhere; the sample as a whole holds those more often. Rule as the data show it: active = growth inhibition above about 70%; inactive = the rest. Where a SMILES comes first, the peptide text is derived from it. The star is where a group is joined. Boc = CC(C)(C)OC(=O)*

Experiments:
[1] = NCI Yeast Anticancer Drug Screen. Data for the rad50 strain (AID 155);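 also: 0% = growth of vehicle-only cultures of the same strain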; conditions: S. cerevisiae rad50 strain growth inhibition; at 50.0 µM; active compounds read high
Method in brief: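 Inhibition values express reduced yeast growth in compound-treated cultures relative to vehicle-treated controls.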

[2] = NCI Yeast Anticancer Drug Screen. Data for the mec2-1 strain (AID 157); conditions: S. cerevisiae mec2-1 strain, at 50.0 µM, active compounds read high
Method in brief: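 Each compound was tested on mec2-1 yeast, a strain altered in DNA damage repair or cell cycle control. Growth inhibition is reported relative to vehicle.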

[3] = NCI Yeast Anticancer Drug Screen. Data for the sgs1 mgt1 strain (AID 161);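 also: 0% = growth of cultures given vehicle only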; conditions: S. cerevisiae sgs1 mgt1 strain, at 50.0 µM, active compounds read high
Method in brief: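 Read-out: growth inhibition vs vehicle controls. Cells: mutant yeast strain deficient in DNA damage repair.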

[4] = NCI Yeast Anticancer Drug Screen. Data for the cln2 rad14 strain (AID 165);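 also: 0% = growth equal to vehicle treated cultures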; conditions: S. cerevisiae cln2 rad14 strain, at 50.0 µM, active compounds read high
Method in brief: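 Test compounds were added to cln2 rad14 yeast cultures; inhibition of growth was then determined by comparison with vehicle treatment.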

[5] = NCI Yeast Anticancer Drug Screen. Data for the bub3 strain (AID 167); conditions: S. cerevisiae bub3 mutant strain, at 50.0 µM, active compounds read high
Method in brief: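 Steps: expose the mutant yeast strain to compound; grow alongside vehicle-treated cultures; measure growth; express inhibition against the vehicle cultures.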

[6] = NCI Yeast Anticancer Drug Screen. Data for the mlh1 rad18 strain (AID 175); conditions: S. cerevisiae mlh1 rad18 strain growth inhibition; at 50.0 µM; active compounds read high
Method in brief: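 Inhibition values reflect reduced growth of mutant yeast versus vehicle-treated controls following compound exposure; the mutations affect DNA damage repair.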

Measured: growth inhibition

CCOC(=O)C1C(C)=CC(=O)CC1C(C)C (stereo unspecified)
inactive: [1] 4.1% | [2] -8.5% | [3] 5.7% | [4] -20.6% | [5] -15.8% | [6] 5.2%

CCOC(=O)c1c(NC2=NCCC2)n[nH]c1N
inactive: [1] 7.05% | [2] 14.8% | [3] 15% | [4] 14.7% | [5] -18.6% | [6] 5.9%

OC(CCc1ccco1)CCc1ccco1
inactive: [1] 19.9% | [2] 6.6% | [3] 11.5% | [4] 1.4% | [5] 10.7% | [6] 14.1%

CC1=CC2N(C=C1)C(c1cccc([N+](=O)[O-])c1)=NON2c1cc(C)ccn1 (stereo unspecified)
inactive: [1] 7.05% | [2] 0.95% | [3] 6.85% | [4] 13.6% | [5] -1% | [6] 23.9%

O=C(O)CCSc1nc2ccccc2s1
inactive: [1] 1.2% | [2] -9.85% | [3] 2.75% | [4] 0.3% | [5] -14.2% | [6] 19.1%

COc1ccc(C(=O)N/N=C/c2ccccc2)cc1
inactive: [1] 8.3% | [2] -10.8% | [3] -7.7% | [4] 6.85% | [5] 2.6% | [6] -18.1%

CCC(O)(C#CCl)CC
inactive: [1] 11.6% | [2] -10.9% | [3] 10% | [4] 10.2% | [5] -29.1% | [6] 11.1%

CCN(CC)C1=Nc2ccccc2N(c2ccccc2)C(=S)C1
inactive: [1] 46.9% | [2] 25.5% | [3] 30.1% | [4] 13.9% | [5] 36.2% | [6] 51.2%

C=C1C(=O)OC2/C=C(\C)C(=O)CC3OC(C)(C)OC3(C)CC(OC(=O)/C(C)=C/C)C12 (stereo unspecified)
inactive: [1] 15.4% | [2] -14% | [3] 16.6% | [4] 9.6% | [5] -16.2% | [6] -30.6%

O=C1NC(Cc2ccc(O)cc2)C(=O)N1c1ccccc1O (stereo unspecified)
inactive: [1] 2.5% | [2] 0.95% | [3] 5.35% | [4] 2.5% | [5] -6.9% | [6] 3.5%

Nc1ccc(C(=O)NN2C(=O)C(Cl)C2c2ccccc2Cl)cc1 (stereo unspecified)
inactive: [1] 45.2% | [2] 32.7% | [3] 27.9% | [4] 38.8% | [5] 38.3% | [6] 31.5%

C(=N\c1nccs1)/c1ccc(/C=N/c2nccs2)cc1
inactive: [1] -5.2% | [2] -5.2% | [3] 1.6% | [4] 9% | [5] 12.1% | [6] 7%

CC(=O)Nc1cccc(Cc2ccccc2)c1
inactive: [1] 14.3% | [2] -14.4% | [3] 1.05% | [4] -67.2% | [5] -6.3% | [6] -4.6%

Nc1nc(Cl)nc2c1ncn2C1CCC(CO)O1 (stereo unspecified)
inactive: [1] -21.2% | [2] 1.35% | [3] -7.9% | [4] 5.5% | [5] 4.15% | [6] 16.1%

COc1ccc([N+](=O)[O-])c(C#N)c1
inactive: [1] 5.95% | [2] -2.2% | [3] 3.35% | [4] -9.75% | [5] -9.4% | [6] -46.6%

COC(=O)C(Cc1ccccc1)NC(=O)C(Cc1ccccc1)NC(=O)OC(C)(C)C (stereo not drawn) (Boc-Phe-Phe-OMe; configuration not given here)
inactive: [1] -7.05% | [2] -4.3% | [3] -18.9% | [4] -51% | [5] 0.15% | [6] -6.4%

CC(C)=NNC(=O)Nc1cccc(C)c1C
inactive: [1] 9.35% | [2] 15.2% | [3] -7.2% | [4] -47.3% | [5] -9.85% | [6] -6.7%

COc1ccc(C2(C)c3ccccc3C(=O)C(C)(C)C2(C)CC(=O)O)cc1 (stereo unspecified)
inactive: [1] -0.65% | [2] 6.45% | [3] -1.8% | [4] -9.7% | [5] 5.05% | [6] 5.2%

Cc1cc2oc3ccccc3c(=O)c2c(C)c1Cl
inactive: [1] -18.1% | [2] 5.1% | [3] -9.65% | [4] -3.1% | [5] 10.4% | [6] -3.6%

CCOC(=O)CNCc1ccc(Cl)c(Cl)c1
inactive: [1] 16.1% | [2] 4.15% | [3] 28.2% | [4] -15.6% | [5] 26.9% | [6] 21.9%

C[C@]12CCC(=O)C=C1CC[C@@H]1[C@@H]2CC[C@]2(C)C(=O)NC(=O)C[C@@H]12
inactive: [1] -1.65% | [2] -15.8% | [3] 32.6% | [4] 24.9% | [5] -3% | [6] -16.9%

Cc1cc(OC(=O)c2ccc(N)cc2)ccc1C1=NCC(C)S1 (stereo unspecified)
inactive: [1] 39% | [2] 20% | [3] 38% | [4] -3.05% | [5] 8.3% | [6] 0.1%

CNC(=O)C1CCC(=O)N1CN(C(C)=O)c1ccccc1 (stereo unspecified)
inactive: [1] 3.85% | [2] 13.9% | [3] -12.9% | [4] 13.7% | [5] -13.9% | [6] -63.5%

COc1ccccc1OC(=O)Nc1ccc(S(=O)(=O)N(C)C)cc1
inactive: [1] 28.2% | [2] 8.5% | [3] 0% | [4] 4.1% | [5] 8.65% | [6] 6.65%

COC(=O)c1cc(C(=O)c2ccccc2)cc2c1c(=O)[nH]c1ccccc12
inactive: [1] -0.95% | [2] -7.5% | [3] -16.4% | [4] -5.7% | [5] -23.9% | [6] 6.75%

CC(=O)Nc1ccccc1O
inactive: [1] -4.75% | [2] -15.2% | [3] -0.85% | [4] -18.3% | [5] 0.35% | [6] 14.2%

N#CC(CC(=O)O)=C(c1ccccc1)c1ccccc1
inactive: [1] -6.75% | [2] -22.2% | [3] -20.5% | [4] 11.7% | [5] -50.8% | [6] 8.95%

Cc1cc(NC(=O)C(=O)CC(=O)c2cccnc2)no1
inactive: [1] -59% | [2] -1.8% | [3] -8.2% | [4] -52.1% | [5] -6.2% | [6] -4.15%

COc1cc(/C=C(/C#N)C(N)=O)cc(OC)c1OC
inactive: [1] 15.6% | [2] 10.6% | [3] 18.9% | [4] 12.3% | [5] 11.1% | [6] 14.8%

CN(C)c1ccccc1CC(=O)Nc1ccccc1
inactive: [1] -12.6% | [2] 4.45% | [3] -5.85% | [4] -21.8% | [5] 1.9% | [6] 3.1%

CCOC(=O)CC1(O)Oc2cc3c(cc2C(c2cc(OC)c(OC)c(OC)c2)C1C(=O)OCC)OCO3 (stereo unspecified)
inactive: [1] -0.75% | [2] -5.9% | [3] -21.6% | [4] -0.55% | [5] -1.45% | [6] 10.2%

O
inactive: [1] 13.2% | [2] 9.15% | [3] 17% | [4] 6.2% | [5] -16.8% | [6] -4%

CC(C)(C)OC(=O)CN1C(=O)CCC1=O
inactive: [1] 6.25% | [2] 8.65% | [3] 20.2% | [4] -26.1% | [5] 4.45% | [6] -5.15%

COc1cc2c(cc1C)C(C)(C)CCC2(C)C
inactive: [1] 7.8% | [2] -0.45% | [3] -3.1% | [4] -45.1% | [5] 20.6% | [6] 4.15%

CSc1ccc(NC(=S)NN(C)C)cc1
inactive: [1] -22.9% | [2] -25.3% | [3] -15.2% | [4] 9.35% | [5] 1.4% | [6] -7.65%

O=C(O)c1cccc(F)c1C(=O)c1ccc2ccccc2c1
inactive: [1] -13.7% | [2] 4.15% | [3] -12.8% | [4] -15.2% | [5] -22.1% | [6] -9.7%

COC(=O)/C=C(\C)Nc1cccc([N+](=O)[O-])c1
inactive: [1] -15.2% | [2] -0.65% | [3] -18.9% | [4] -36.9% | [5] -0.75% | [6] -7.3%

CC1=C(c2cc(C(=O)Nc3cccc(Cl)c3)nc(NC#N)n2)Sc2ccccc2N1
inactive: [1] 25.6% | [2] 0.9% | [3] -0.7% | [4] 16.4% | [5] 4.75% | [6] 33.5%

CN(C)CCCCCCNCCC#N
inactive: [1] 21.2% | [2] -27.8% | [3] -8.4% | [4] -8.85% | [5] -28.4% | [6] -1.6%

Clc1ccc(-c2nnc(-c3cccc4ccccc34)o2)cc1Cl
inactive: [1] 10.1% | [2] -32.3% | [3] -29.5% | [4] 54% | [5] -47.9% | [6] -15%

Cc1cc(C)c(NC(=O)Nc2cccc(Cl)c2)c(C)c1
inactive: [1] -0.85% | [2] 17.3% | [3] 1.7% | [4] -4% | [5] 3.35% | [6] -17.1%
